Among the data in PubChem BioAssay (NCATS) are Potency and outcome values, retold here.

Test [1] deals with Zika virus NS2B-NS3 protease (unlinked). Put plainly: Optimization of GU AMC qHTS for Zika virus inhibitors: Unlinked NS2B-NS3 protease assay (AID 1347151). Also: series mostly up to about 52 µM; nearly all actives have a fitted effect of over 80% in size. The essentials:
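Unlinked protease (25 nM final); buffer 10 mM Tris-HCl pH 8.0 + 0.01% Tween 20; AMC substrate; 15 min RT, dark; Δfluorescence normalized to no-inhibitor/no-enzyme controls; 4-parameter Hill fit.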

The target of test [2] is Lysine-specific demethylase 5B (Homo sapiens) (UniProt Q9UGL1). Put plainly: Optimization screen for KDM5B Histone Demethylases FDH coupled qHTS against the LOPAC library (AID 1347166). The essentials:
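KDM5BDeltaAP (200nM final) preincubated 10 min with compound, then 12.5uM H3K4Me3, 25uM a-ketoglutarate, ascorbate, Fe(II), NAD+ and FDH added; 50mM HEPES pH 7.5, 0.01% Tween-20. NADH fluorescence (340/450 nm) change over 30 min, room temperature.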
On the technique in general: qHTS replaces the single test concentration by a dilution series.

The subject of test [3] is Zika virus NS2B-NS3 protease. The test is described as follows: Primary screen GU AMC qHTS for Zika virus inhibitors (AID 1347154). Also: nearly all actives have a fitted effect of over 70% in size. The essentials: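 Unlinked Zika NS2B hydrophilic domain–NS3 protease complex at 25 nM in 10 mM Tris-HCl pH 8.0, 0.01% Tween 20, with an AMC peptide substrate. Fluorescence change (340/450 nm) over 15 min at room temperature, normalized to controls, fitted to 4-parameter Hill.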

The test system of test [4] is Zika virus NS2B-NS3 protease (unlinked complex). The test is described as follows: Confirmatory screen GU AMC qHTS for Zika virus inhibitors (AID 1347153). Also: nearly all actives have a fitted effect of over 70% in size. The essentials: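 Compounds were preincubated 15 min at room temperature with 25 nM noncovalent NS2B-NS3 protease at pH 8.0; AMC substrate added at 10 microM and 15-min fluorescence gain (340/450 nm) converted to percent inhibition, fitted 4-parameter.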

The test system is the same in test [5]. Put plainly: Primary screen GU Rhodamine qHTS for Zika virus inhibitors: Unlinked NS2B-NS3 protease assay (AID 1347159). Also: nearly all actives have a fitted effect of over 60% in size. The essentials:
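Percent inhibition derives from the 15-min fluorescence change (ex 480, em 540 nm), normalized to no-enzyme and no-inhibitor wells. Reactions contained 25 nM NS2B-NS3 complex and 1.5 microM substrate in 10 mM Tris-HCl pH 8.0.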

The subject of test [6] is Zika virus NS2B-NS3 protease (linked construct). Put plainly: Primary screen NINDS Rhodamine qHTS for Zika virus inhibitors (AID 1347160). Also: nearly all actives have a fitted effect of over 55% in size. The essentials: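 In 10 mM Tris-HCl pH 8.0 containing 0.01% Tween 20, linked NS2B-NS3 protease (25 nM final) is exposed to test compounds for 15 min. Cleavage of 1.5 microM Rhodamine110 substrate is tracked by fluorescence over 15 min.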

A short description of test [7]: Confirmatory screen NINDS Rhodamine qHTS for Zika virus inhibitors (AID 1347161).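 Also: purified Zika NS2B-NS3 protease with linked NS2B cofactor domain and Rhodamine110 peptide substrate; series mostly up to about 110 µM; nearly all actives have a fitted effect of over 60% in size.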 The essentials:
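Kinetic fluorescence (Ex 480 nm, Em 540 nm) over 15 min with 1.5 microM Rhodamine110 peptide and 25 nM linked protease.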

Test [8] is described as follows: Vero cells viability qHTS for Zika virus inhibitors (AID 1347167). The essentials: (§1)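 Cells seeded at 2.5 x 10^5 cells/mL in DMEM with 4% FBS and attached overnight at 37 degrees C, then exposed to compound for 24 to 48 hours. Viability read as ATP content by CellTiter Glo luminescence.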
A short description of test [9]: ZIKV-mCherry secondary qHTS for Zika virus inhibitors (AID 1347158). Also: top concentration of the series differs between compounds. The essentials: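 Vero, 5,000 cells/well, o/n 37 °C; cpd pin-transferred in DMSO; ZIKV-mCherry MOI 1, 48-72 h 37 °C; 32% PFA stock fix, Hoechst; imaged 10x DAPI/mCherry; mCherry+ threshold 450 RFU; % infection.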
The subject of test [10] is Zika virus NS2B-NS3 protease (linked). Put plainly: 384 well plate NINDS AMC confirmatory qHTS for Zika virus inhibitors (AID 1347163). Also: potency is read from the fitted curve at half-maximal effect; nearly all actives have a fitted effect of over 50% in size. The conditions noted are these: Recombinant NS2B-NS3 protease, Ac-VKTGKR-AMC fluorescence. The essentials: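 Linked NS2B-NS3 protease (final 5 nM, 30 nM or 60 nM) was preincubated with compounds (final up to 1 mM) for ~15 minutes. Ac-VKTGKR-AMC substrate (final 30 microM) then reacted for 25 minutes at room temperature in the dark. Fluorescence (ex 355/em 460 nm) was normalized to no-enzyme and no-inhibitor controls.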

In test [11] the test system is Zika virus NS2B-NS3 protease (linked construct). Put plainly: 384 well plate NINDS Rhodamine confirmatory qHTS for Zika virus inhibitors (AID 1347164).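 Also: fluorescence from protease cleavage of Ac-LKRR-rhodamine 110 substrate; potency is read from the fitted curve at half-maximal effect; nearly all actives have a fitted effect of over 65% in size.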 The essentials: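 Enzyme (final 5/30/60 nM) + cpd (DMSO), ~15 min; add Ac-LKRR-Rd 10 microM final; 25 min RT, dark; FI ex 485/em 538; normalized to no-enzyme, no-inhibitor ctrls; aprotinin intraplate ctrl.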
A short description of test [12]: HepG2 cells viability qHTS for Zika virus inhibitors (AID 1347168). The essentials:
as §1

Test [13] can be described thus: Tertiary RLuc qRT-PCR qHTS assay for Zika virus inhibitors (AID 1347169). Also: nearly all actives have a fitted effect of over 55% in size. Also: potency is read from the fitted curve at half-maximal effect. The essentials: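 Vero, 1,000 cells/well, o/n 37 C; cpd pinned in DMSO; ZIKV-RLuc Cambodian, MOI 1-2, 48-72 h 37 C; live-cell RLuc substrate, lum read at 1-1.5 h.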
For orientation: In qPCR the cycle at which signal appears reflects the starting amount.

Records with an inconclusive call do not appear. Entries that show only a call come without a potency. The source made the active and inactive calls. Calls follow the shape of the dose curve; as a rule, active = well fitted curve in the direction sought with a large enough effect; inconclusive = small, poorly fitted or top-dose-only effect, or another doubt; inactive = no such curve, though single readings can be large; an effect the other way counts as inactive or inconclusive.

Lysine-specific demethylase 5B (Homo sapiens), sequence (Q9UGL1 whole entry, looked up): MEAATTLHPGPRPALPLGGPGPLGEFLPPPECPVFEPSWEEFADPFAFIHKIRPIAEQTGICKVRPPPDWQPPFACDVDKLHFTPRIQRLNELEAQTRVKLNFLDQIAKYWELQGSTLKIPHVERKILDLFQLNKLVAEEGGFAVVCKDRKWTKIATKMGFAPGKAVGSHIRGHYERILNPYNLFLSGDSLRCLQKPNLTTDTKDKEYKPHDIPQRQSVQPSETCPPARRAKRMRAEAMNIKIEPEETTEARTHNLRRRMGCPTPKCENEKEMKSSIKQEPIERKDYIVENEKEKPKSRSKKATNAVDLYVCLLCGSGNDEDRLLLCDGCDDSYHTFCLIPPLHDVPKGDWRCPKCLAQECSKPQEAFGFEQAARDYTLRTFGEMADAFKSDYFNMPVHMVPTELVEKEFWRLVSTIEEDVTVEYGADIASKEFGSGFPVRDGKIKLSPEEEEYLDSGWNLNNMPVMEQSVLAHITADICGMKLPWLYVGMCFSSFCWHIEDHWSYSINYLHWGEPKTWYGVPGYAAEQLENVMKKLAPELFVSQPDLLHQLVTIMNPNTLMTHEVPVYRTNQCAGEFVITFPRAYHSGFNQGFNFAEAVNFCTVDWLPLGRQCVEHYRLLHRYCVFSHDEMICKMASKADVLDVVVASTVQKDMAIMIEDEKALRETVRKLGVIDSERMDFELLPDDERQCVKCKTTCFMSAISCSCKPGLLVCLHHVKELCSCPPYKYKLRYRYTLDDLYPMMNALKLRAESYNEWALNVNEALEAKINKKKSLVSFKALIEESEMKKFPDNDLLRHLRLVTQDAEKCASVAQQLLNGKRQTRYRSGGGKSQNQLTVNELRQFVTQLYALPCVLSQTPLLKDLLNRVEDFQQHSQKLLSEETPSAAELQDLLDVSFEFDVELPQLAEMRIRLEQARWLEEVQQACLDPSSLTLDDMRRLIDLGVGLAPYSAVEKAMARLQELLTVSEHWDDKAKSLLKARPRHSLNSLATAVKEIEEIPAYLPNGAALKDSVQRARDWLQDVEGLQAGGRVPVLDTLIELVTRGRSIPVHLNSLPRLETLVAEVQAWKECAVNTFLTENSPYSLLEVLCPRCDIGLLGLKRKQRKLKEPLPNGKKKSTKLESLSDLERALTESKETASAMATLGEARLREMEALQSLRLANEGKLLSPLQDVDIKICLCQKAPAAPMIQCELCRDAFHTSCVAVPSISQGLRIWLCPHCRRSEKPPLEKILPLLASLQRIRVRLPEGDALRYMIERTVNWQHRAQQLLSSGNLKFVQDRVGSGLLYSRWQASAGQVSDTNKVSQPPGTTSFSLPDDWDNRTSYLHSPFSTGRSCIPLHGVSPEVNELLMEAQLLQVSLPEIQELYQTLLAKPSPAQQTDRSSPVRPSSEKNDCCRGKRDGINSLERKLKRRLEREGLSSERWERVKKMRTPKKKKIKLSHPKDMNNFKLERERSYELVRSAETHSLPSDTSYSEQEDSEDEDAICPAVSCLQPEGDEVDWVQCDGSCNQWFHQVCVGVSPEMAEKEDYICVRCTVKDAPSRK

As to `CCCCC#Cc1nc(NC)c2ncn([C@@H]3O[C@H](CO)[C@@H](O)[C@H]3O)c2n1`, in [1], the Potency entry was “inactive”. In test [2], the result was inactive. With `Cc1[nH]cnc1CN1CCc2c(c3ccccc3n2C)C1=O`, the Potency result in test [3] is “inactive”.

For the compound `O=C1CN(/N=C/c2ccc([N+](=O)[O-])o2)C(=O)N1`, the Potency entry in test [3] is “inactive”.

As to `Cc1c(N)c(=O)n(-c2ccccc2)n1C`, the Potency result in [3] was “inactive”.

With `O=P(O)(O)C(Cl)(Cl)P(=O)(O)O`, the Potency entry in test [1] is “inactive”. Besides, the compound was classed as inactive in test [2]. Regarding `COC(=O)C1=C(C)NC(C)=C(C(=O)OC)C1c1cccc(NC(=O)NCCCN2CCC(c3cccc(OC)c3)CC2)c1`, the compound was classed as inactive in [4] and in [8]. Besides, the Potency entry in test [5], in test [6] and in [7] was “inactive” throughout.

For the compound `CO/N=C(\C(=O)N[C@@H]1C(=O)N2C(C(=O)O)=C(COC(C)=O)CS[C@H]12)c1csc(N)n1`, the Potency result in test [1] was “inactive”. In [2], the compound was classed as inactive.

As to `CC1OC1P(=O)(O)O` (stereo not given), the Potency entry in test [1] was “inactive”. For the same compound, in test [2], the outcome was inactive. `CCCC(=O)OC[C@@H](OC(=O)CCC)[C@@H](OC(=O)CCC)[C@H](Cn1c2nc(=O)[nH]c(=O)c-2nc2cc(C)c(C)cc21)OC(=O)CCC`: in [3], the Potency result was “inactive”. For the compound `O=C1/C(=C/c2ccsc2)CC/C1=C\c1cccs1`, the Potency result in [1] was “inactive”. The outcome in [2] was inactive. `O=C(c1ccc(Cl)cc1)N1CCN(c2ccc([N+](=O)[O-])c3ncccc23)CC1`: the Potency entry in [1] is “inactive”. In addition, the outcome in [2] was inactive. For `Fc1cccc(/C=N/N=C/c2cccc(F)c2)c1`, the Potency entry in test [1] is “inactive”. For the same compound, the compound was called inactive in test [2]. With `CCN(CC)c1ncnc2c1ncn2[C@@H]1O[C@H](COP(=O)(O)OP(=O)(O)C(Br)(Br)P(=O)(O)O)[C@@H](O)[C@H]1O`, in test [1], the Potency entry was “inactive”. For the same compound, the compound was classed as inactive in [2].

Take `C#C[C@]1(O)CC[C@H]2[C@@H]3CCc4cc(O)ccc4[C@H]3CC[C@@]21C`: the Potency result in [3] was “inactive”. As to `C[N+]1(C)C2CC(OC(=O)[C@H](CO)c3ccccc3)CC1C1OC12` (stereo not given in full), the Potency entry in test [1] was “inactive”. In addition, the result in test [2] was inactive.

In the case of `CCN1/C(=C/C(C)=O)Sc2ccc(OC)cc21`, the Potency result in test [1] was “inactive”. The call in [2] was inactive. Turning to `O=C(CS)Nc1ccccc1`, the Potency result in test [3] was “inactive”. `Cc1ccc(O)c(-n2nc3ccccc3n2)c1`: the Potency result in test [3] was “inactive”. Consider `CN(C)[C@@H]1C(=O)C(C(=O)NCN2CCCC2)=C(O)[C@@]2(O)C(=O)C3=C(O)c4c(O)cccc4[C@@](C)(O)C3C[C@@H]12` (stereo not given in full), for which the compound was classed as inactive in test [9]. Besides, the Potency was 0.891 µM (active) in test [10] and 44.7 µM (active) in [11]. With `CN1CCN(c2cc3c(nn2)Oc2ccccc2N3C)CC1`, the Potency entry in [7] and in test [13] was “inactive” throughout. The compound was called inactive in test [8] and in [12]. In the case of `CC[C@@H](C)[C@H]1O[C@]2(CC[C@H]1C)C[C@@H]1C[C@@H](CC=C(C)[C@@H](O[C@H]3C[C@H](OC)[C@@H](O[C@H]4C[C@H](OC)[C@@H](O)[C@H](C)O4)[C@H](C)O3)[C@@H](C)C=CC=C3CO[C@@H]4[C@H](O)C(C)=C[C@@H](C(=O)O1)[C@]34O)O2`, the Potency in test [13] was 3.7 µM (active).
